Article PMC12136788
Substitutions are numbered along the chain they refer to. Over roughly 5,800 sequences, “enrichment r” has its median near 0.68; the highest 2% begin near 11. This excerpt belongs to a sample that is enriched for the highest values.

T1: UNK ZnF1-6 (called full-length) (human, UniProt Q9C0B0 30-357)
T1 sequence: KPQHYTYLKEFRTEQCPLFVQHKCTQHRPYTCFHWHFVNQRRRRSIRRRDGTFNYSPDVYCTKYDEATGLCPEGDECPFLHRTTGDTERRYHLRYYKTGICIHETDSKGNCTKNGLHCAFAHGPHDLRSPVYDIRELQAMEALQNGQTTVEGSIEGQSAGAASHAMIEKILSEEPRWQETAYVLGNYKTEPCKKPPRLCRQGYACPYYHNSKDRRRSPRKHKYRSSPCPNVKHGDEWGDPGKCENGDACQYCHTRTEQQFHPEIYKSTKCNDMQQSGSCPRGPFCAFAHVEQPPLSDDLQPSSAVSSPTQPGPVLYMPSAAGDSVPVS

B1: chr16:70160055:70160156:+|3pUTR|ENSG00000090857|msi1|total|mutant (ssRNA)
RNA: GGGAGUUCUACAGUCCGACGAUCUUGUGCUCACCACGAAGGAUGGUCUCUGCCUUCUCUUGUCGGUGUAUGCCAUCUGAACCCCGGAACACAAAGUAUAUUGGCCUCAAACGGAGACCCAGGGUUGCCAGUUUUCCGUGGGCCCAACAGAGGAUUGAGCAUCA
B2: chr12:68660398:68660499:+|3pUTR|ENSG00000127314|msi1|FALSE|unique (ssRNA)
RNA: GGGAGUUCUACAGUCCGACGAUCUUGAGGUGGCCAAAUGUAAACUAAAAGCCUUAAUUAAAGUGGUGCAAUUUUGUAUAACUUAGCAUCAGUAGUUCAAUAAAUUUGGAUUGCCAUGCAAGGGCUUGCAUUAUAAUUACUUGCCAACAGAGGAUUGAGCAUCA
B3: chr4:186588032:186588133:-|3pUTR|ENSG00000083857|msi1|FALSE|unique (ssRNA)
RNA: GGGAGUUCUACAGUCCGACGAUCUUUUUUUACUAUAACCAGGGUUUCAUUCUGUCUUUUUCCACUGAAGUGUGACAUUUUGUUAGUACAUUUCAGUGUAGUCAUUCAUUUCUAGCUGUACAUAGGAUGAAGGAGAGAUCAGAUCAACAGAGGAUUGAGCAUCA
B4: chr1:225496770:225496921:-|3pUTR|ENSG00000154380|msi1|FALSE|unique (ssRNA)
RNA: GGGAGUUCUACAGUCCGACGAUCUUUUUUAAUUGCAGACAGUAAUGCAUGUCACACUAAUAUGUAGUGGCCUUUUCAAGGCCUAGUCCCAGGGAAAACAUUUUGUAGAGUAUAGGGGAGUGGGAGGAAGGGGAGGAAUAAUUUCAACAGAGGAUUGAGCAUCA
B5: chr13:45969211:45969312:-|CDS|ENSG00000123200|unk|FALSE|unique (ssRNA)
RNA: GGGAGUUCUACAGUCCGACGAUCGUCCCUGACCGUACAGAGGUGACAGAAGCAGAGCAUACUGCCACCGCCACGACUCCUGGUAGUACCCCUUCUCCUCUAUCUUCUCUUCUUCCUCCUCCACCGCCUGUGGCUACUGCCACUCAACAGAGGAUUGAGCAUCA
B6: ENSG00000107863:be:win_5851|CDS_3pUTR|ENSG00000107863|bound_else_gene|NA|bound_elsewhere_windowed (ssRNA)
RNA: GGGAGUUCUACAGUCCGACGAUCAAAGCAGAGUUUCAUCCCUGUCUUUAAACUGGGGGUAUGUCCACUCUAGCAAGUAAAAAAACUACUGUUACACGUUCCAGUAACUCUGUCAAUAUUUUCUUGUAUCAGAAUUGUUAUUAUCAACAGAGGAUUGAGCAUCA
B7: ENSG00000198589:be:win_7901|CDS|ENSG00000198589|bound_else_gene|NA|bound_elsewhere_windowed (ssRNA)
RNA: GGGAGUUCUACAGUCCGACGAUCCUCGUUCUGAGUCAUAUAUUGGGGGAAAUUGCUACAUUCUCUCAGGGUCACGUGAUGCAACUCUUUUGCUGUGGUAUUGGAAUGGAAAAUGCAGUGGGAUUGGAGAUAACCCAGGCAGUGCAACAGAGGAUUGAGCAUCA
B8: chr13:106491723:106491923:-|3pUTR|ENSG00000125266|msi1|total|mutant (ssRNA)
RNA: GGGAGUUCUACAGUCCGACGAUCCAGACUCAGCUGCUAUACUUAUCACAUUUUAUUAAACACAGGGAAAGCAUUCCGGAGAACCGCAGAGAGCCAAAUCUGACCUAAAAGUUGAAAAGCCAAAGGUCAAACAGGCUGUAAUUCCAACAGAGGAUUGAGCAUCA
B9: chr1:178849534:178851128:-|three_prime_utr|ENSG00000116194|control|control|control (ssRNA)
RNA: GGGAGUUCUACAGUCCGACGAUCCUACACAGAAAGUUUUUAAAAUGAAUUUUACCGUAACUAUAAAAGGGAACCUAUAAAUGUAGUUUCAUCUGUCGUCAAUUACUGCAGAAAAUUAUGUGUAUCCACAACCUAGUUAUUUUACAACAGAGGAUUGAGCAUCA
B10: chr1:93361585:93361687:+|3pUTR|ENSG00000117505|unk|total|mutant (ssRNA)
RNA: GGGAGUUCUACAGUCCGACGAUCUUUAACUUGCCGUUACCGUUUACUUAUUGUUUUCCGAAUUACUUUUACAUUUUCCCAACCCGAUGGCCCCGAGUCCAACAUUACCUUUUGAGAUGACAUUAUUGUCUCCAUAAUUGAGUGCAACAGAGGAUUGAGCAUCA
B11: chr3:89481969:89482070:+|3pUTR|ENSG00000044524|msi1|FALSE|unique (ssRNA)
RNA: GGGAGUUCUACAGUCCGACGAUCAUAUGUGUUUACUUUAAACUUGUCUUUUCAAAAUAUUACUCAGUUUAUGUUGUACAAUGUAGAUGGCCUCUUACUAAUGUAAAAUGAUUUGUAGUGGAAACAUUUAUAUUUUUAUAAUAACAACAGAGGAUUGAGCAUCA
B12: chr1:162523450:162523604:+|3pUTR|ENSG00000152332|msi1|FALSE|unique (ssRNA)
RNA: GGGAGUUCUACAGUCCGACGAUCAGACUAAGUUGUGCCAGAUGUAAAUCAACCCCUCUUUUAGUUUACUUUAGACUUUGUAUUAGCUCAUCUUUUUUGUAGUAAAUCUAUAGUUUUAAGGUUUCUCAAGAUGUGGCUCUACCUCAACAGAGGAUUGAGCAUCA
B13: chr2:5695263:5695412:+|3pUTR|ENSG00000176887|msi1_unk|FALSE|overlapping (ssRNA)
RNA: GGGAGUUCUACAGUCCGACGAUCUGGUGAUAUAGACCUCAGAGCUGUUAUCUUAGUUUAAAGAUUGUAUAUGUACUGUACUAUAGUAGGACUUUAUGUAUCUCAUACGCUGUGAUGUGGAUGGGGCCCCAGAUGGAAGGUUUGCAACAGAGGAUUGAGCAUCA
B14: chr15:52550141:52550321:-|3pUTR|ENSG00000128989|msi1|FALSE|unique (ssRNA)
RNA: GGGAGUUCUACAGUCCGACGAUCAGAUGUCACUUUAGUAAAAUACCAAUUUAGUUUUACUUGUGGCUUAUCUAGUUAGAACUUAGCAGACUUUACUGGGACAAGUUUACUGCUCUUGUAGGAGCUCCUCUCACAAGUAGUUGUCAACAGAGGAUUGAGCAUCA
B15: chr1:93361585:93361687:+|3pUTR|ENSG00000117505|unk|FALSE|unique (ssRNA)
RNA: B10 RNA with C33U, C34A, C39U, C40A, C57U, C58A, C83U, C84A, C92U, C93A
B16: chr1:9729969:9730061:-|3pUTR|ENSG00000171603|msi1_unk|total|mutant (ssRNA)
RNA: GGGAGUUCUACAGUCCGACGAUCGUUUUUAUUUUUUCCAAACCCGUGCAUGUAUAAAUAAUGGCAGGAUGGGGGGUACUGUGCCGAUGAUUAACUGACUUUUUAAUAUUUUGUAAAUAAAUCGGAUUCCUUGUGUCCUUUGUGCAACAGAGGAUUGAGCAUCA
B17: chr10:16593140:16593241:-|3pUTR|ENSG00000148484|unk|FALSE|unique (ssRNA)
RNA: GGGAGUUCUACAGUCCGACGAUCUUAUUUUUCUUUUCACUCUCUUUCUAAUGCUUCCCACCUUACCUUUUAGAUUCUUUUGCUAGGUGGGAGAUUGUUAUAAGGUCUUUAAACCAUUUCCAUUUGUUUCUUUAACAUUACCAACAACAGAGGAUUGAGCAUCA
B18: chr11:119045269:119045370:-|3pUTR|ENSG00000149428|msi1|FALSE|unique (ssRNA)
RNA: GGGAGUUCUACAGUCCGACGAUCUGUGGUUAAAAAUGGAAACUGUUCUCCUCCCCAGCCCCACUCCCUGUUCCCUACCCAUAUAGGCCCUAAAUUUGGGAAAAAUCACUAUUAAUUUCUGAAUCCUUUGCCUGUGGGUAGGAACAACAGAGGAUUGAGCAUCA
B19: chr1:9729969:9730061:-|3pUTR|ENSG00000171603|msi1_unk|FALSE|overlapping (ssRNA)
RNA: B16 RNA with C43U, C44A, C83U, C84A
B20: chr14:53039561:53039662:-|3pUTR|ENSG00000100523|unk|total|mutant (ssRNA)
RNA: GGGAGUUCUACAGUCCGACGAUCUCAAACUAUAUUUUUGUUACAGCAAACUACAUUCCAUUUGCCUUUAAAUGCUUGCAUUUCCGUUAUUGUACUGGCUACCUGUUUUUGUCUGCCCAGCAUCCUGUUUCCCCUCCUUUUGGACAACAGAGGAUUGAGCAUCA
B21: chr10:17315694:17315795:-|3pUTR|ENSG00000148488|unk|FALSE|unique (ssRNA)
RNA: GGGAGUUCUACAGUCCGACGAUCCUUCUUCCUCCCUGUCCAUCCCACCCUCGUCCCCAGAAAAUUCCUAAUCUGUUUUUCUAUAGACAUUUACAUUUUUACACUAUAGACUGUUUACAUUUUUUAGAAUUUUAUAUAAAUGGACAACAGAGGAUUGAGCAUCA
B22: chr1:180885316:180885399:+|3pUTR|ENSG00000143324|msi1_unk|FALSE|overlapping (ssRNA)
RNA: GGGAGUUCUACAGUCCGACGAUCUUGGCAGCCAUUUCUCCCAGCAGUUUUAAAGGAUGAACAUUGGAUUUCAUGCCAUCCCAUAGAAAACCUGUUUUAAAAUUUUAGGGAUCUUUACUUGGUCAUACAUGAAAAGUACACUGCCAACAGAGGAUUGAGCAUCA

target: T1, UNK ZnF1-6 (called full-length); test: nsRBNS (natural sequence RNA bind-n-seq); RBNS binding buffer (assumed for nsRBNS): 25 mM Tris pH 7.5, 150 mM KCl, 3 mM MgCl2, 0.01% Triton X-100, 500 ug/ml BSA, 20 U/ml SUPERase-In, 4 C; UNK is unkempt and MSI1 is Musashi-1; names of the RNAs are library labels; protein concentration not given here; high values mean tight binding

Point of comparison: B14, binding signal 2.25 enrichment R. Against it:
- B1 — lower, 0.469 enrichment R
- B2 — lower, 0.685 enrichment R
- B3 — lower, 1.31 enrichment R
- B4 — higher, 7.59 enrichment R
- B5 — lower, 1.84 enrichment R
- B6 — lower, 0.426 enrichment R
- B7 — lower, 0.728 enrichment R
- B8 — lower, 1.05 enrichment R
- B9 — higher, 2.6 enrichment R
- B10 — higher, 4.48 enrichment R
- B11 — lower, 1.68 enrichment R
- B12 — higher, 58.2 enrichment R
- B13 — lower, 1.36 enrichment R
- B15 — higher, 152 enrichment R
- B16 — lower, 1.54 enrichment R
- B17 — higher, 4.14 enrichment R
- B18 — lower, 0.528 enrichment R
- B19 — higher, 22 enrichment R
- B20 — lower, 0.468 enrichment R
- B21 — higher, 25.2 enrichment R
- B22 — lower, 1.91 enrichment R
